Potency and activity change, negative = inhibition data for 40 molecules are collected here from PubChem BioAssay (Tox21).

Results filed as inconclusive are left out. A call without a number means that no potency is given here. Values without a mark were called inactive. Active and inactive are the calls of the source. The call rests on the fitted dose curve; in most records, active means well fitted inhibition curve with a large enough effect in the repeat runs; inconclusive means weak or mixed curves; inactive means flat fitted curve, though single readings scatter.
Potency means the concentration at half of the fitted maximal effect.

A short description of this assay: qHTS assay to identify small molecule HDAC inhibitors (AID 1259364). Further: nearly all actives have a fitted effect of over 45% in size. On activity change, negative = inhibition: top concentration of the series differs between compounds. The settings on record: HCT-116 HDAC-Glo I/II luminescence, 2 h; series mostly up to 92.4 µM. From the text:
U.S. Tox21 Program National Center for Advancing Translational Sciences [NCATS] NIH Chemical Genomics Center [NCGC] U.S. Environmental Protection Agency [EPA] National Institutes of Environmental Health Sciences [NIEHS] National Toxicology Program [NTP] U.S. Food and Drug Administration [FDA] Tox21 Assay Overview: Histone deacetylases (HDACs) are a group of epigenetic enzymes that regulate gene expression by histone deacetylation. HDACs are capable of introducing epigenetic modifications and such aberrations contribute to the onset and progression of several human diseases, thus making HDACs a popular therapeutic target. For identifying endogenous class I/II HDAC inhibitors a homogenous, luminogenic HDAC I/II cell based assay was used to measure the relative activity of class I and II HDACs from cells. Wild type HCT-116 cells were used to screen Tox21 libraries for identifying class I/II HDAC inhibitors.
Tox21 Assay Protocol Summary: HCT-116 cells were dispensed at 1,500 per well in 5uL of culture medium into white solid bottom 1536-well plates (Greiner Bio-One, Monroe, NC) using a Multidrop Combi (Thermo Scientific, Waltham, MA) dispenser. The assay plates were incubated at 37 C and 5% CO2 for an overnight, and then 23nL of compounds dissolved in DMSO and positive control were transferred using a Pintool station (Wako, San Diego, CA). The assay plates were incubated at 37C and 5% CO2 for 2hr. After compound treatment, 4uL of HDAC-Glo reagent (Promega Corporation, Madison, WI) was added to each well of the assay plates using Flying Reagent Dispenser (FRD, Aurora Discovery, San Diego, CA) and incubated the assay plates at room temperature for 30min. The luminescence signal was quantified using a ViewLux plate reader (Perkin Elmer, Shelton, CT).
Background: qHTS replaces the single test concentration by a dilution series.
For `O=[Si]=O`, the Potency entry is “inactive”.
Same read-out and setting: under `Cc1ccc(C(=O)C(=O)O)cc1C` stands “inactive”; under `CC(=O)OC[C@H]1O[C@@H](OC(C)=O)[C@H](OC(C)=O)[C@@H]1OC(C)=O`, “inactive”.
On to `CC1CCC(C(C)(C)S)C(=O)C1` (stereo not given), for which the Potency result was “inactive”.
On the same count and under the same terms, the same measure for `Cc1ccccc1C`: “inactive”; for `CCCCCCCCCCCCC1CO1` (stereo not given): “inactive”; for `CCCCCC1Nc2cc(C(F)(F)F)c(S(N)(=O)=O)cc2S(=O)(=O)N1` (stereo not given): “inactive”.
On the same count and under the same terms, the same measure for `CCCCCC(=O)OCC`: “inactive”; for `CCOC(=O)C(=O)c1csc(NC=O)n1`: “inactive”; for `C=CCOCC(O)CCl` (stereo not given): “inactive”.
Still for that read-out and setting: the same measure for `NCCc1ccn[nH]1`: “inactive”; for `Nc1ccc(S(=O)(=O)Nc2ccccn2)cc1`: “inactive”; for `C1=CCC(c2ccccc2)CC1` (stereo not given): “inactive”.
`CC(C)(C)c1ccc(C=O)cc1`: the Potency entry was “inactive”.
On the same count and under the same terms, the same measure for `F[Si-2](F)(F)(F)(F)F`: “inactive”; for `CCC(C)N` (stereo not given): “inactive”.
Turning to `CC(=O)OC(C)c1ccccc1` (stereo not given), the Potency entry was “inactive”.
On the same count and under the same terms, under `C[C@H](CCC(=O)NCC(=O)O)[C@H]1CC[C@H]2[C@@H]3[C@H](O)C[C@@H]4C[C@H](O)CC[C@]4(C)[C@H]3C[C@H](O)[C@]12C` stands “inactive”; under `Cc1nc([N+](=O)[O-])cn1-c1ccc([N+](=O)[O-])cc1`, “inactive”; under `CC(C)CCCC(C)CC=O` (stereo not given), “inactive”.
On the same count and under the same terms, the same measure for `CCCCC(CC)COC(=O)c1ccccc1` (stereo not given): “inactive”.
Same read-out and setting: the same measure for `OCCCCCCCl`: “inactive”; for `CCN(CCC#N)c1ccccc1`: “inactive”; for `CCN(CCO)c1cccc(C)c1`: “inactive”.
Take `Cc1ncc([N+](=O)[O-])n1CC(O)CCl` (stereo not given): the Potency entry is “inactive”.
On the same count and under the same terms, under `O=C(CN1CCN(Cc2ccc3c(c2)OCO3)CC1)N1c2ccccc2Sc2ccccc21` stands “inactive”.
As for `O=C(Nc1cccc(C2=NCCN2)c1)Nc1cccc(C2=NCCN2)c1`, the activity change, negative = inhibition is 3.65% [at 19 µM].
Consider `CCCCCCCCCOCC1CO1` (stereo not given), for which the Potency result was “inactive”.
Take `CC(CC(=O)O)CC(C)(C)C` (stereo not given): the Potency result is “inactive”.
The same measure, in the same setting: under `COc1ccc(NS(=O)(=O)c2ccc(N)cc2)nn1` stands “inactive”; under `Cc1cc(O)c2c(c1)C(=O)c1cccc(O)c1C2=O`, 13.4 µM (active).
The same measure, in the same setting: under `CCN1CN(CC)CN(CC)C1` stands “inactive”; under `CO[Si](CCCCl)(OC)OC`, “inactive”; under `O=C(Oc1ccccc1C(=O)O)c1ccccc1O`, “inactive”.
Consider `COc1cc2c3cc1Oc1cc(ccc1O)C[C@@H]1c4c(cc(OC)c(O)c4Oc4ccc(cc4)C[C@@H]3N(C)CC2)CC[N+]1(C)C`, for which the Potency entry is “inactive”.
Still for that read-out and setting: the same measure for `Nc1cc(Cl)cc(S(=O)(=O)O)c1O`: “inactive”.
On the same count and under the same terms, under `CCCCCCCCCCCCCCCC(=O)NCCO` stands “inactive”.
Still for that read-out and setting: the same measure for `CCOC(=O)CCc1ccccc1`: “inactive”.
As for `Cc1c(C(C)C)c(=O)n(-c2ccccc2)n1C`, the Potency result is “inactive”.
Still for that read-out and setting: the same measure for `Cc1cccc(C(=O)O)c1[N+](=O)[O-]`: “inactive”.
